Structures are written as SMILES. Active and inactive are the calls of the source. Rule for the calls: active = hit-call score of the fitted dose curve at least 0.9, where 1 is the maximum; inactive = score below 0.9.

The values below come from PubChem BioAssay (EPA / NIEHS).

The nature of the assay: ATG_ISRE_CIS: Attagene CIS-FACTORIAL HepG2 Assay for human Interferon Regulatory Factor 1 (IRF1) binding to an Interferon-Stimulated Response Element (ISRE) (AID 2282948). The note with it: HepG2 ISRE cis-reporter (Attagene), mRNA transcription readout; actives raise or lower the signal. As for the experimental part:
ATG_CIS is a cell-based, multiplexed-readout assay that uses HepG2, a human liver cell line, with measurements taken at 24 hours after chemical dosing in a 24-well plate.ATG_ISRE_CIS is one of 52 assay component(s) measured or calculated from the ATG_CIS assay. It is designed to make measurements of mRNA induction, a form of inducible reporter, as detected with fluorescence intensity signals by Reverse transcription polymerase chain reaction (RT-PCR) and Capillary electrophoresis technology.Data from the assay component ATG_ISRE_CIS was analyzed into 1 assay endpoint. This assay endpoint, ATG_ISRE_CIS, was analyzed with bidirectional fitting relative to DMSO as the negative control and baseline of activity. Using a type of inducible reporter, measures of mRNA for gain or loss-of-signal activity can be used to understand the reporter gene at the transcription factor-level as they relate to the gene IRF1. Furthermore, this assay endpoint can be referred to as a primary readout, because this assay has produced multiple assay endpoints where this one serves a reporter gene function. To generalize the intended target to other relatable targets, this assay endpoint is annotated to the dna binding intended target family, where the subfamily is interferon regulatory factors.
Human liver HepG2 cells are transiently transfected with multiple reporter transcription units (MRTUs) in 6-well plates using FuGene 6 reagent (Roche; 3 ml FuGene/1 mg DNA). The MRTU constructs are regulated by a cis-regulating element (promoter). […] A major difference between the CIS and TRANS system is that in CIS activities of endogenous TFs are measured, whereas the TRANS assay evaluates changes in activities of exogenous, chimeric NR-Gal4 proteins. […] At the end of 24 hour incubation, total RNA was isolated using TriZol reagent (Invitrogen). The isolated RNA is then reverse-transcribed using oligo(dT) primer and Mo-MLV reverse transcriptase (Invitrogen) with DNAse I (Ambion) treatment for 30 min. The one-tenth of the produced cDNA was amplified by PCR using Taq DNA polymerase (Invitrogen) and two reporter sequence-specific primers. The PCR products were fluorescently labeled by primer extension with 6-arboxyfluorescein (6-FAM) 5'-labeled reporter sequence-specific primer (2 min at 95 C, 20 s at 68 C and 10 min at 72 C) and these products were digested with 5U of HpaI (New England Biolabs) for 2h at 37 C. The fragments were purified using Qiaquick PCR columns (Qiagen), analyzed on an ABI 3130xL genetic analyzer (Applied Biosystems) with peak positions identified by using a set of X-rhodamine (ROX)-labeled MapMarker1000 molecular weight standards (BioVentures). The raw capillary electrophoresis data was processed using Attagraph software (Attagene).
In the case of `COc1cc(OC)c(OC)cc1C=O`, the outcome was inactive.
For orientation: AC50 means the midpoint of the concentration-response curve, whichever way the signal moves. Consider `CNC(=O)Oc1cc(C)c(SC)c(C)c1`, for which the AC50 is 100 µM (active).
On to `CCC(=O)c1ccc(Cl)cc1`, for which the result was inactive.
Take `CN1C(=O)CCS(=O)(=O)C1c1ccc(Cl)cc1` (stereo not given): the result was inactive.
The same measure, in the same setting: the value for `O=C(O)CCl` was “inactive”; that for `ClC1=C(Cl)[C@]2(Cl)[C@@H]3[C@@H](Cl)[C@H](Cl)C[C@@H]3[C@@]1(Cl)C2(Cl)Cl` was “inactive”.
With `O=P(O)(Oc1ccccc1)Oc1ccccc1`, the call was inactive.
Same read-out and setting: the value for `COC(=O)COc1ccc(Cl)cc1Cl` was “inactive”; that for `CC[N+](=O)[O-]` was “inactive”.
In the case of `C=CCN(CC=C)C(=O)C(Cl)Cl`, the result was inactive.
With `O=CNC(N1CCN(C(NC=O)C(Cl)(Cl)Cl)CC1)C(Cl)(Cl)Cl` (stereo not given), the molecule was classed as inactive.
The same measure, in the same setting: then `CCCCCCC1CCOC1=O` (stereo not given), with “inactive”.
As for `C=CC(=O)OCCCCOC(=O)C=C`, the AC50 is 54.1 µM (active).
`CC1OC(C)OC(C)O1` (stereo not given): the call was inactive.
Same read-out and setting: then `CSc1nc(N=[N+]=[N-])nc(NC(C)C)n1`, with “inactive”; and `Nc1ccccc1`, with “inactive”; and `[CH3][Sn]([Cl])([Cl])[Cl]`, with “inactive”.
The same measure, in the same setting: the value for `C=C(Cl)CCl` was “inactive”; that for `Nc1c(Cl)c(Cl)c(Cl)c(Cl)c1Cl` was “inactive”.
Same read-out and setting: then `CN(N=O)c1ccccc1`, with “inactive”; and `Nc1ccc(-c2ccc(N)c(N)c2)cc1N`, with “inactive”; and `CCOP(=O)(OCC)OCC`, with “inactive”.
Take `Cl/C=C\CCl`: the outcome was inactive.
On the same count and under the same terms, then `CN(C)CCC#N`, with “inactive”.
Take `Cc1ccc(OP(=O)(Oc2ccc(C)cc2)Oc2ccc(C)cc2)cc1` (tested in a mixture with another compound): the AC50 was 100 µM (active).
Consider `C=CC(=O)OC`, for which the outcome was inactive.
Still for that read-out and setting: then `O=C1Nc2ccc(Cl)cc2C(c2ccccc2)=NC1O` (stereo not given), with “inactive”.
Regarding `N#CCNCC#N`, the molecule was called inactive.
Same read-out and setting: the value for `CC(Cc1ccc(C(C)(C)C)cc1)CN1C[C@@H](C)O[C@@H](C)C1` (stereo not given in full) was “inactive”; that for `N#CC(c1ccccc1)c1ccccc1` was “inactive”.
The same measure, in the same setting: then `CCCCOP(=O)(O)OCCCC`, with “inactive”; and `CCOC(=O)NC(=S)Nc1ccccc1NC(=S)NC(=O)OCC`, with “inactive”.
Take `c1ccc(P(c2ccccc2)c2ccccc2)cc1`: the molecule was classed as inactive.
Same read-out and setting: then `CCCCCc1cc(O)cc(O)c1`, with “inactive”; and `[Cl][Sb]([Cl])[Cl]`, with “inactive”; and `Cc1ncc(C[n+]2csc(CCO)c2C)c(N)n1`, with “inactive”.
Still for that read-out and setting: then `CC(C)CCCCCCCOP(=O)(Oc1ccccc1)Oc1ccccc1`, with “inactive”.
Turning to `c1cc(OCC2CO2)ccc1Cc1ccc(OCC2CO2)cc1` (stereo not given), the AC50 was 49.1 µM (active).
The same measure, in the same setting: the value for `CCC(C)c1cc([N+](=O)[O-])cc([N+](=O)[O-])c1OC(=O)C=C(C)C` (stereo not given) was 141 µM (active).
As to `O=c1[nH]c(Cl)c(Cl)cc1Cl`, the outcome was inactive.
